Sampled rows, rich in hits. Any-hit rate of the full collection: about 18%.
TDP1 inh = inhibitors of human tyrosyl-DNA phosphodiesterase TDP1; Q9NUW8; recombinant TDP1, AlphaScreen DNA substrate cleavage; Potency, µM (highest dose often 130 µM), without a hit: at the top dose activity change, negative = inhibition, usual class: inhibitors; 0.28% of 350,000 active; AID 485290; note: potency is the fitted concentration of half-maximal effect; nearly all actives have a fitted effect of over 40% in size
Target sequence (Q9NUW8 whole entry, looked up): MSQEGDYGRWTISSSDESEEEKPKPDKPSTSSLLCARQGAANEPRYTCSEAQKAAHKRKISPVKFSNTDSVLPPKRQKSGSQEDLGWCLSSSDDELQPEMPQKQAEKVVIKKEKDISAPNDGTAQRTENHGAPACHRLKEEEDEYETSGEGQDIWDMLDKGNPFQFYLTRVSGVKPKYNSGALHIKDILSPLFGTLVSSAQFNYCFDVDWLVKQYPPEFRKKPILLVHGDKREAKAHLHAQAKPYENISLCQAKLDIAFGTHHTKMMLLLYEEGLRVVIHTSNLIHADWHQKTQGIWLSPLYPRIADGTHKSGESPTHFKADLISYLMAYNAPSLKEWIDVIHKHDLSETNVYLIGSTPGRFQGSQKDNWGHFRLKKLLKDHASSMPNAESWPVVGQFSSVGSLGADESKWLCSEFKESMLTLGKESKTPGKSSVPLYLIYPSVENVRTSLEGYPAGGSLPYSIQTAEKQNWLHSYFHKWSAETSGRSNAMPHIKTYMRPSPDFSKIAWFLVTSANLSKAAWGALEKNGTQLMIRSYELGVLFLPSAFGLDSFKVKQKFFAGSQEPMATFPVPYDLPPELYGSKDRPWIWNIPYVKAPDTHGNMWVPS
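AlphaScreen read-out: signal falls as enzyme removes the 3' tyrosine-FITC from a 5'-biotinylated DNA oligo (15 nM, 5 min, RT). Enzyme was E. coli-made recombinant Tdp1 at 1 nM, exposed to compound for 15 min beforehand; beads 10 ug/ml, 10 min.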
IL-1B inflam inh = inflammasome signaling inhibition, IL-1 beta readout; THP-1 LPS/ATP IL-1B secretion, AlphaLISA, 16 h; hits give low values; activity change, % at 57.5 µM; 4.7% of 360,000 active; AID 743279; in the data active = activity change below about -50%; inconclusive = mostly about -30% to -49%
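Secreted IL-1B measured by AlphaLISA bead assay after 16 h compound exposure of THP-1 cells; compounds (final up to 57.5 uM) added 1 h before LPS (250 ng/mL) and ATP (1.25 mM) stimulation; lower signal means less secretion.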
Six1-Eya2 inh = inhibitors of human Six1/Eya2 interaction; Q15475+O00167; AlphaScreen GST-Six1/His-Eya2 binding, biochemical; hits give low values; activity change, % (concentration not given with the values); 0.56% of 360,000 active; AID 651725; in the data active = activity change below about -65%; inconclusive = mostly about -30% to -63%
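GST-Six1 + His-Eya2 (5X stock: 250/500 nM); Tris pH 8.0, 300 mM NaCl, 0.05% BSA, 0.02% Tween 20; GSH donor/Ni acceptor beads; 1 h 37 °C dark; AlphaScreen readout.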
CtBP-E1A inh = inhibitors of CtBP/E1A interaction; AlphaScreen GST-E1A/His-CtBP binding, 1536-well; hits give low values; activity change, % (test concentration not listed); 0.49% of 340,000 active; AID 651724; in the data active = activity change below about -65%; inconclusive = mostly about -30% to -63%
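Homogeneous bead-based format: GST-tagged E1A captured on glutathione donor beads, His-tagged CtBP on nickel acceptor beads; compounds precede bead addition by 2 h at 37 °C.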
TDP1 cell noCPT = qHTS for Inhibitors of human tyrosyl-DNA phosphodiesterase 1 (TDP1): qHTS in cells in absence of CPT; DT40 Tdp1-/- hTDP1 cells, no CPT, ATP luminescence, 48 h; Potency, µM (series often up to 46.2 µM), for inactives: at the highest dose activity change, negative = growth inhibition, hits mostly inhibitors; 15% of 420,000 active; AID 686978, 2013; note: potency is the fitted concentration of half-maximal effect; nearly all actives have a fitted effect of over 55% in size
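Growth of hTDP1-complemented DT40 Tdp1-knockout cells is measured by ATP luminescence after at least 48 hr compound exposure at 37 °C, with DMSO substituting for the 20 nM CPT used in the parallel screen.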
DT40 TDP1 CPT = growth inhibition of DT40 Tdp1-/-;hTDP1 cells with camptothecin (screen for TDP1 inhibitors) | chicken DT40 Tdp1-/-;hTDP1 cells + 20 nM CPT, ATP luminescence, 48 h | Potency, µM (top dose mostly 46.2 µM), for inactives: top-dose activity change, negative = growth inhibition, usual class: inhibitors | 12% of 420,000 active; note: potency is the fitted concentration of half-maximal effect; nearly all actives have a fitted effect of over 55% in size
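Cell growth measured by CellTiter-Glo luminescence after a minimum 48 h, 37 C compound exposure with 20 nM CPT in Tdp1-knockout DT40 cells stably expressing hTDP1, seeded 400/well; qHTS titration format.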
Numbers without * were called inactive; ? = inconclusive; / = no result shown; [ ] = another dose, or the depositor's remark. Unless noted, calls come from the whole dose curve; as a rule, active = well fitted curve in the direction sought with a large enough effect; inconclusive = small, poorly fitted or top-dose-only effect, or another doubt; inactive = no such curve, though single readings can be large; an effect the other way counts as inactive or inconclusive. % is set by controls: 0 for no effect and ±100 for the full control effect.

SMILES | TDP1 inh | IL-1B inflam inh | Six1-Eya2 inh | CtBP-E1A inh | TDP1 cell noCPT | DT40 TDP1 CPT
CCCN(CC(=O)Nc1cccc(Br)c1)CC(=O)Nc1ccc(F)c(F)c1F | -3% | -92* | 18 | 4 | ? | ?
CCOc1ccccc1C(=O)N(Cc1ccccc1)Cc1cc2cc3c(cc2[nH]c1=O)OCCO3 | / | 4 | 1 | 0 | 23µM* | 26µM*
O=C(NCC1CCC2(CCN(Cc3cccc4ncccc34)CC2)O1)c1ccccc1 (stereo not given) | / | / | / | / | -18% | -17%[9.04 µM]
Cc1cc(=O)oc2cc(OCCSCCN3CCOCC3)ccc12 | 3% | -22 | 1 | -9 | ? | -30%
CCN1CCN(C(=O)c2cccc(OC3CCN(S(=O)(=O)N(C)C)CC3)c2)CC1 | 1% | 17 | 0 | 6 | 9% | 2%
COc1ccc([C@H]2N[C@]3(CCCN(Cc4ccc(Br)cc4)C3=O)[C@H]3C(=O)N(Cc4ccccc4)C(=O)[C@@H]23)cc1 | / | -12 | -7 | 5 | 15µM* | ?
COc1ccc(-c2cc(C(F)F)n3ncc(C(=O)Nc4c(C)n(C)n(-c5ccccc5)c4=O)c3n2)cc1 | -2% | 1 | -5 | / | 12µM* | ?
Nc1ccc2c(c1)C(=O)N(c1cccc3ccccc13)C2=O | / | -11 | 17 | 18 | -25% | 0%
Cc1ccc(OCc2nc3ccccc3n2CC(C)C)cc1 | / | / | / | / | 23µM* | ?
COc1ccc(C(=O)Nc2nc3c(s2)Cc2cc(OC)ccc2-3)cc1 | 2% | -53* | 1 | -11 | ? | ?
O=C(NC(=S)N1CCc2ccccc21)c1ccc(Br)o1 | 0% | 0 | -8 | 4 | 5.2µM* | 2.9µM*
O=C(C[C@@H]1C/C=C\C[C@@H](NC(=O)OCC2c3ccccc3-c3ccccc32)C(=O)OCCNC1=O)N[C@@H](CO)Cc1ccccc1 | 1% | 24 | -1 | 2 | 8.2µM* | 9.2µM*
CSCCC(C(=O)Nc1c(C)cccc1C)n1c(-c2cnc(C)cn2)nc2ccccc21 (stereo not given) | / | -12 | -10 | -1 | 16µM* | ?
Cc1ccc(S(=O)(=O)N2CCN(C(=O)CN3C(=O)NC(C)(c4ccc5ccccc5c4)C3=O)CC2)cc1 (stereo not given) | / | -12 | -4 | 1 | ? | ?
COC(=O)C[C@H]1C[C@H]2c3cc(NC(=O)Nc4ccc(C(F)(F)F)cc4)ccc3O[C@H]2[C@@H](CO)O1 | / | -4 | -5 | -18 | 26µM* | ?
CC(=O)c1cccc(NC(=O)C2CCN(c3ncnc4c3nc3n4CCCCC3)CC2)c1 | -1% | / | / | / | ? | ?
COc1cc2c(cc1OC)/C(=C/c1ccc(Cl)cc1)C(=O)OC2 | 9% | -81* | 0 | 6 | ? | ?
Cc1onc(-c2c(Cl)cccc2Cl)c1C(=O)NCc1ccccn1 | 5% | 11 | 4 | 4 | ? | -11%
CN1CCN(CCCNC(=O)C2CC(=O)N(C3CCCCC3)C2)CC1 (stereo not given) | 4% | 17 | -1 | 4 | 7% | 6%
NC(N)=NCc1cccc(I)c1 | 8%[56.1 µM] | 0 | 6 | -2 | 2.9µM* | 6.5µM*
COC(=O)C1=C(C)N(CC2CC2)C(=NCc2cc(OC)c(OC)c(OC)c2)N[C@H]1c1ccccc1 | / | -1 | -8 | -1 | 23µM* | ?
COc1ccc(C(CC(=O)N2CCOCC2)c2c(OC)cc(OC)c3c(-c4ccccc4)cc(=O)oc23)cc1 (stereo not given) | -4% | -22 | -2 | -3 | ? | ?
CCCCN(C)CCCNC(=O)c1cn(CC)c2ccc(S(=O)(=O)N3CCc4ccccc4C3)cc2c1=O | 5% | -63* | -5 | -3 | 23µM* | 21µM*
NC(=O)CS(=O)(=O)c1nc2ccccc2n1Cc1ccccn1 | -3% | 0 | 0 | 0 | -11% | 13%
CCOc1ccc(NC(=O)CN(C)C(=O)c2cccnc2Sc2ccc(C)cc2C)cc1OCC | / | 39 | 0 | -3 | -28% | -6%

Screening results as filed in PubChem.
